Measured values as given in PubChem BioAssay AID1159580 (chemical genetic matrix, 2015).
In all, about 5,500 compounds went through this assay and about 2,000 (36%) were called active. About 18% were inconclusive and are not listed. Cut-off read from the data, not from the text of the source: active = normalized growth mostly below about 0.91 (no sharp cut-off); inconclusive = no clear call, values can overlap the other calls; inactive = mostly above about 0.92. This is one part of the list.

Assay: chemical genetic growth profiling, strain panel (AID 1159580);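 note: tested at 20 µM; growth read once vehicle control cultures reached saturation at 30 °C; 1 = growth at the plate median or of vehicle wells; lower values mean less growth of the strain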
Conditions: growth OD

Measured: normalized growth

C[N+](C)(C)CC(O)CC(=O)O (stereo unspecified)
inactive: S. cerevisiae deletion strains, locus YKL009W, strain mrt4, hits give low values 1.03 | S. cerevisiae deletion strains, locus YKL068W, hits give low values 1 | S. cerevisiae deletion strains, locus YKL085W, strain MDH1 (second series), hits give low values 1.02 | S. cerevisiae deletion strains, locus YKL085W, strain MDH1, hits give low values 1.02 | S. cerevisiae deletion strains, locus YKL160W, strain elf1, hits give low values 0.982 | S. cerevisiae deletion strains, locus YKL190W, strain CNB1, hits give low values 1.01 | S. cerevisiae deletion strains, locus YKR001C, strain vps1, hits give low values 0.993 | S. cerevisiae deletion strains, locus YKR026C, strain gcn3, hits give low values 0.98 | S. cerevisiae deletion strains, locus YKR091W, strain srl3, hits give low values 0.977 | S. cerevisiae deletion strains, locus YLL001W, strain dnm1, hits give low values 0.975 | S. cerevisiae deletion strains, locus YLL026W, hits give low values 0.991 | S. cerevisiae deletion strains, locus YLL041C, strain sdh2, hits give low values 0.985 | S. cerevisiae deletion strains, locus YLR027C, strain aat2, hits give low values 0.982 | S. cerevisiae deletion strains, locus YLR039C, strain RIC1, hits give low values 1 | S. cerevisiae deletion strains, locus YLR058C, strain SHM2, hits give low values 1.01 | S. cerevisiae deletion strains, locus YLR102C, strain apc9, hits give low values 0.997 | S. cerevisiae deletion strains, locus YLR113W, strain HOG1, hits give low values 0.994 | S. cerevisiae deletion strains, locus YLR221C, strain rsa3, hits give low values 1.03 | S. cerevisiae deletion strains, locus YLR258W, strain gsy2, hits give low values 0.981 | S. cerevisiae deletion strains, locus YLR262C, strain YPT6 (second series), hits give low values 1.01 | S. cerevisiae deletion strains, locus YLR262C, strain YPT6, hits give low values 1.02 | S. cerevisiae deletion strains, locus YLR268W, strain sec22, hits give low values 0.992 | S. cerevisiae deletion strains, locus YLR320W, strain mms22, hits give low values 0.978 | S. cerevisiae deletion strains, locus YLR330W, strain CHS5, hits give low values 1.01 | S. cerevisiae deletion strains, locus YLR342W, strain FKS1 (second series), hits give low values 0.996 | S. cerevisiae deletion strains, locus YLR342W, strain FKS1, hits give low values 0.964 | S. cerevisiae deletion strains, locus YLR357W, strain rsc2, hits give low values 0.988 | S. cerevisiae deletion strains, locus YLR370C, strain arc18, hits give low values 0.973 | S. cerevisiae deletion strains, locus YLR371W, strain rom2, hits give low values 0.999 | S. cerevisiae deletion strains, locus YLR384C, strain iki3, hits give low values 0.967 | S. cerevisiae deletion strains, locus YLR418C, strain cdc73, hits give low values 0.993 | S. cerevisiae deletion strains, locus YML016C, strain PPZ1, hits give low values 1 | S. cerevisiae deletion strains, locus YML032C, strain rad52, hits give low values 1 | S. cerevisiae deletion strains, locus YML120C, strain ndi1, hits give low values 0.998 | S. cerevisiae deletion strains, locus YML124C, strain tub3, hits give low values 1 | S. cerevisiae deletion strains, locus YMR058W, strain fet3, hits give low values 0.991 | S. cerevisiae deletion strains, locus YMR078C, strain ctf18, hits give low values 0.998 | S. cerevisiae deletion strains, locus YMR125W, strain sto1, hits give low values 0.969 | S. cerevisiae deletion strains, locus YMR129W, hits give low values 0.991 | S. cerevisiae deletion strains, locus YMR205C, strain PFK2, hits give low values 0.989 | S. cerevisiae deletion strains, locus YMR223W, strain ubp8, hits give low values 1.01 | S. cerevisiae deletion strains, locus YMR231W, strain pep5, hits give low values 0.983 | S. cerevisiae deletion strains, locus YMR263W, strain SAP30, hits give low values 1.01 | S. cerevisiae deletion strains, locus YMR307W, strain GAS1, hits give low values 0.949 | S. cerevisiae deletion strains, locus YNL067W, strain RPL9B, hits give low values 1 | S. cerevisiae deletion strains, locus YNL071W, strain lat1, hits give low values 0.992 | S. cerevisiae deletion strains, locus YNL128W, strain TEP1, hits give low values 1.01 | S. cerevisiae deletion strains, locus YNL153C, strain GIM3, hits give low values 1.01 | S. cerevisiae deletion strains, locus YNL183C, strain NPR1, hits give low values 0.922 | S. cerevisiae deletion strains, locus YNL209W, strain ssb2, hits give low values 0.989 | S. cerevisiae deletion strains, locus YNL233W, strain BNI4, hits give low values 1 | S. cerevisiae deletion strains, locus YNL248C, strain rpa49, hits give low values 0.98 | S. cerevisiae deletion strains, locus YNL250W, strain rad50, hits give low values 0.995 | S. cerevisiae deletion strains, locus YNL271C, strain bni1, hits give low values 0.996 | S. cerevisiae deletion strains, locus YNL298W, strain CLA4, hits give low values 0.984 | S. cerevisiae deletion strains, locus YNL307C, strain MCK1, hits give low values 1.01 | S. cerevisiae deletion strains, locus YNL322C, strain KRE1 (second series), hits give low values 0.963 | S. cerevisiae deletion strains, locus YNL322C, strain KRE1, hits give low values 1 | S. cerevisiae deletion strains, locus YNR049C, strain mso1, hits give low values 0.981 | S. cerevisiae deletion strains, locus YNR052C, strain pop2, hits give low values 0.994 | S. cerevisiae deletion strains, locus YOL006C, strain TOP1, hits give low values 1.03 | S. cerevisiae deletion strains, locus YOL012C, strain htz1 0.718 | S. cerevisiae deletion strains, locus YOL147C, strain pex11, hits give low values 1.01 | S. cerevisiae deletion strains, locus YOR001W, strain rrp6, hits give low values 0.999 | S. cerevisiae deletion strains, locus YOR061W, strain CKA2, hits give low values 1.01 | S. cerevisiae deletion strains, locus YOR069W, strain VPS5, hits give low values 1 | S. cerevisiae deletion strains, locus YOR070C, strain gyp1, hits give low values 0.993 | S. cerevisiae deletion strains, locus YOR080W, strain dia2, hits give low values 0.987 | S. cerevisiae deletion strains, locus YOR083W, strain WHI5, hits give low values 0.989 | S. cerevisiae deletion strains, locus YOR106W, strain vam3, hits give low values 0.968 | S. cerevisiae deletion strains, locus YOR136W, strain idh2, hits give low values 0.991 | S. cerevisiae deletion strains, locus YOR144C, strain elg1, hits give low values 1 | S. cerevisiae deletion strains, locus YOR184W, strain ser1, hits give low values 1.01 | S. cerevisiae deletion strains, locus YOR231W, strain MKK1, hits give low values 0.989 | S. cerevisiae deletion strains, locus YOR265W, strain rbl2, hits give low values 0.996 | S. cerevisiae deletion strains, locus YOR270C, strain vph1, hits give low values 1.01 | S. cerevisiae deletion strains, locus YOR290C, strain snf2, hits give low values 0.977 | S. cerevisiae deletion strains, locus YOR316C, strain cot1, hits give low values 1 | S. cerevisiae deletion strains, locus YPL051W, strain arl3, hits give low values 0.982 | S. cerevisiae deletion strains, locus YPL055C, strain LGE1, hits give low values 1.04 | S. cerevisiae deletion strains, locus YPL078C, strain atp4, hits give low values 0.986 | S. cerevisiae deletion strains, locus YPL106C, strain sse1, hits give low values 0.978 | S. cerevisiae deletion strains, locus YPL240C, strain hsp82, hits give low values 1 | S. cerevisiae deletion strains, locus YPL241C, strain CIN2, hits give low values 1 | S. cerevisiae deletion strains, locus YPL256C, strain CLN2, hits give low values 0.983 | S. cerevisiae deletion strains, locus YPR119W, strain clb2, hits give low values 0.988 | S. cerevisiae deletion strains, locus YPR141C, strain kar3, hits give low values 0.995 | S. cerevisiae deletion strains, locus YPR163C, strain tif3, hits give low values 0.994 | S. cerevisiae deletion strains, locus YPR167C, strain met16, hits give low values 1 | S. cerevisiae deletion strains, strain wtn01, hits give low values 0.989 | S. cerevisiae strains, strain wild type, hits give low values 1.01
